Most compounds without a hit are left out; they make up all but 13% or so of the library.
HCV inhibitor: qHTS Assay for Inhibitors of Hepatitis C Virus (HCV). Potency, µM (top dose mostly 41.8 µM), for inactives: at the highest dose activity change, negative = inhibition, hits mostly inhibitors. Huh7.5.1 HCVcc-Cre infection, luciferase reporter, 44 h. 340,000 tested, 3.4% active; further: potency means the concentration at half of the fitted maximal effect
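Seed cells (1,000/well) for 4 h; treat with compound and infect with HCVcc-Cre, moi about 0.5. Incubate 44 h, then detect luciferase activity.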
HCMV inh: qHTS Assay for inhibitors of the human cytomegalovirus (HCMV); HFF cells, HCMV-luciferase reporter, 72 h; active compounds read low; activity change, negative = inhibition, % at 57.5 µM; 410,000 tested, 4.5% active; in the data active means activity change below about -60%; inconclusive means no clear call, values can overlap the other calls; inactive means above about -39%
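Screen run at 2 compound doses on HFFs infected with reporter HCMV, MOI 1 PFU/cell. Luciferase activity from cell lysates at 72 h post infection gave inhibition relative to buffer-only and Salinomycin wells.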
Pf growth 96h: Primary qHTS for delayed death inhibitors of the malarial parasite plastid, 96 hour incubation; P. falciparum luciferase reporter growth, 96 h; Potency, µM (top dose mostly 28.7 µM), without a hit: at the top dose activity change, negative = inhibition, actives largely listed as inhibitors; 320,000 tested, 6.9% active; AID 504834, 2011; further: potency means the concentration at half of the fitted maximal effect
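P. falciparum expressing integrated firefly luciferase, in erythrocytes at 2% hematocrit, 0.05% parasitemia, incubated with compounds 96 h at 37 C, 5% CO2. Growth inhibition read as loss of luminescence; two-generation exposure targets delayed-death apicoplast inhibitors.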
Pf growth 48h: Primary qHTS for delayed death inhibitors of the malarial parasite plastid, 48 hour incubation | 310,000 tested, 5.9% active | P. falciparum luciferase growth in erythrocytes, 48 h | AID 504832, 2011 | Potency, µM (doses to about 28.7 µM), without a hit: top-dose activity change, negative = inhibition, hits mostly inhibitors; further: potency means the concentration at half of the fitted maximal effect
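Compounds are pin-transferred into medium, infected erythrocytes (2% hematocrit, 0.1% parasitemia final) are added, and plates sit one parasite generation at 37 C in 5% CO2. Detection reagent is then added and luminescence measured.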
* marks the source's active call; other numbers are inactive results; ? = inconclusive; . = no result given; ! = not confirmed by another sample; [ ] = dose if it differs, or a comment. Unless noted, the call rests on the fitted dose curve; in most records, active means well fitted inhibition curve with a large enough effect; inconclusive means small, poorly fitted or top-dose-only effect, or another doubt; inactive means no such curve, though single readings can be large or run the other way. On the % scale 0 is the no-effect control and ±100 the full control effect.

SMILES	HCV inhibitor	HCMV inh	Pf growth 96h	Pf growth 48h
CCOC(=O)C(C(=O)NCCCN1CCOCC1)C1CCCCC1 (centres undefined)	23%	-105*	-14%	5%
COC(=O)c1ccc(COc2ccc(-c3nnn(CC(N)=O)n3)cc2)cc1	8%	-14	?	27%
CCCNC(=O)c1cc(-c2ccc(OC)cc2)n(CCCOC)c1C	15%	-25	39%	2.1µM*
COc1ccc(-c2coc3c(C(=O)NCC4CCOCC4)cccc23)c(C)c1	.	-61*	.	.
CCCCNC(=O)c1cccc(-n2c(C)nc3cccnc32)c1	.	0	.	.
CCN(CC)CCCN1C(=O)C(=O)/C(=C(/O)c2ccc3c(c2)CC(C)O3)C1c1ccncc1 (centres undefined)	.	.	?	12%
O=C(O)c1ccc(-c2nc(-c3ccccc3)c(-c3cccs3)[nH]2)cc1	19%	0	56%	?
CCCCN(CC)C(=O)c1nn(C)c2c1CSc1ccccc1-2	.	-6	.	.
CCOCCCNC(=O)c1ccc(NC(=O)N2CCCCc3ccccc32)cc1	.	-4	.	.
Cc1ccc(-n2c(SCC(=O)c3c(N)n(C4CC4)c(=O)[nH]c3=O)nnc2N2CCOCC2)cc1	-4%	3	?	10µM*
Cc1ccc(-c2nnc3c4ccccc4c(-c4ccccc4)nn23)cc1	.	22	.	.
CCOC(=O)C1(CC2CC2)CCN(Cc2ccc(O)c(Cl)c2)CC1	.	.	-11%	4.1µM*
Cc1cc(C)nc(SCCn2c(N3CCC(C)CC3)nc3c2c(=O)n(C)c(=O)n3C)n1	.	.	2.3µM*	42%
C#Cc1ccc([C@H]2C=C(C(=O)OCC=C)O[C@@H](OCc3ccc(CO)cc3)C2)cc1	22%	6	.	.
O=C1N(c2ccccc2C(F)(F)F)O[C@]1(c1ccccc1)C1CCCC1	-22%	-2	1.3µM*	1.7µM*
O=C(Nc1cccc(F)c1)NC1(C(=O)N2CCC(O)CC2)CCCCC1	6%	-99*	0%	6%
CCOC(=O)CN1C(=O)N[C@@H](c2ccccc2)[C@H](C(C)=O)[C@H]1C	17%	-103*	.	.
CCOC(=O)C1CCN(c2cc(=O)n(C3CCCCC3)c(=O)[nH]2)CC1	1%	1	53%	2.9µM*
CC1CCC(C(C)C)C(OCC(O)CN2CCN(Cc3ccccc3)CC2)C1 (centres undefined)	?	?	?	12µM*
CCn1c(=O)c2cc(C(=O)Nc3cc(OC)c(OC)c(OC)c3)sc2c2ccccc21	.	-9	.	.
CCCN(CCC)CCCNC(=O)Cn1cnc2sc(C)c(S(=O)(=O)N3CCCCC3)c2c1=O	12%	-71*!	1%	?
COc1ccc2c(C)nc(Nc3nc(C)cc(C)n3)nc2c1	-11%	-31	4.7µM*	13µM*
Cc1cccc(C)c1Nc1nnc(SCC(=O)NCc2ccco2)s1	5%	18	0.83µM*	?
CC(C)c1ccc(NC2CCCN(C(=O)c3cscn3)C2)cc1 (centres undefined)	-14%	8	?	-3%
COc1ccc(CCNC(=O)C(=O)NCC(c2ccc3c(c2)OCO3)N2CCOCC2)cc1 (centres undefined)	.	10	.	.
SMILES	HCV inhibitor	HCMV inh	Pf growth 96h	Pf growth 48h
Cc1cc(C)n2c(Nc3ccccc3)c(-c3ccccc3)nc2n1	.	5	.	.
CC(=O)NC(c1ccco1)c1cc(Cl)c2ccc(N3CCCCC3)nc2c1O (centres undefined)	.	.	-23%	-26%
Cc1c(C(=O)NN)[nH]c2ccc([N+](=O)[O-])cc12	-10%	-27	0%	-15%
COc1ccccc1NC(=O)N(Cc1ccco1)Cc1cc2ccc(C)c(C)c2[nH]c1=O	?	46	4%	?
COc1ccccc1Cc1c(-c2ccccc2)nc2ccc(C)cn12	.	51	.	.
Nc1ncc([N+](=O)[O-])cc1Br	-1%	-30	64%	37%
COc1ccc2nc(C)cc(Nc3ccc(Cl)c(Cl)c3)c2c1	.	-106*	.	.
Clc1ccc(-n2cccc2CN2CCc3c([nH]c4ccccc34)C2c2ccccn2)nc1 (centres undefined)	-16%	-24	10µM*	9.3µM*
O=C(Nc1ccc(OCc2cc(=O)n3ccsc3n2)cc1)c1ccc(F)cc1	.	0	.	.
CC(=O)CCC1C2C(O)C(C(C)C)C(OC(=O)/C=C/c3ccccc3)CC12C (centres undefined)	-16%	1	?	?
COc1ccc2c(c1)c(/C=N/Nc1nc3ccccc3[nH]1)c(C)n2C	?	-101*	1.7µM*	1.5µM*
O=C(Nc1ccc2oc(-c3ccncc3)nc2c1)c1ccc([N+](=O)[O-])o1	10µM*	-102*	?	6.6µM*
O=C(NC(=S)Nc1ccc(Cc2ccncc2)cc1)c1ccccc1	-1%	?	?	-66%
COc1cccc(NC(=O)N2CCC(NC(=O)C(Cc3ccccc3OC)NC(C)=O)CC2)c1 (centres undefined)	25%	-4	?	-7%
CC1CC(OC(=O)C(O)c2ccccc2)CC(C)(C)C1 (centres undefined)	.	.	12%	-3%
C=CCc1ccc(OCCCCNC(C)CC)c(OC)c1 (centres undefined)	8.9µM*	-21	118%	-13%
Oc1ccccc1CNCc1ccccc1	23%	9	?	?
COc1cc(OC)c(NC(=O)c2cc(CN3CCOCC3)on2)cc1Cl	.	-3	.	.
CCCc1c(NC(=O)Nc2ccc(F)cc2)cnn1-c1ccccc1	-19%	-67*	?	?
Cc1cc(C)c(NS(=O)(=O)c2ccccc2)c(C)c1	?	-22	.	.
CCOC(=O)C1=C(CC)Nc2ccccc2N=C1NC(=O)Nc1ccc(Cl)c(Cl)c1	?	-98*	2.6µM*	.
COc1cc2c(cc1NC(=O)COc1ccc3ccccc3c1)oc1ccccc12	-6%	-17	4%	.
CCN(CC)CCOC(=O)c1ccc(NC(=O)C(C)NC(=O)C23CC4CC(CC(C4)C2)C3)cc1 (centres undefined)	25%	-64*	12µM*	-26%
CCc1ccc2nc(/N=C(\N)NC(=O)c3ccccc3)nc(C)c2c1	?	-5	10µM*	9.3µM*
CC(=O)c1cccc(N(C(=O)CS(=O)CC(=O)Nc2ccc(F)cc2)C(C(=O)NC2CCCCC2)c2ccc(C)o2)c1 (centres undefined)	-8%	-20	4.1µM*	?
SMILES	HCV inhibitor	HCMV inh	Pf growth 96h	Pf growth 48h
Cn1c(/C=C/c2ccc(Cl)cc2Cl)c([N+](=O)[O-])c(=O)n(C)c1=O	?	-98*	42%	4.7µM*
Nc1ccc(C(=O)OCc2nc3cc4ccccc4cc3[nH]2)cc1	-28%	-93*	25%	-6%
CS(=O)(=O)c1nc(S(=O)(=O)c2ccc(Cl)cc2)c(NCCN2CCOCC2)s1	-8%	-28	-17%	0%
COc1ccc(CN2CCCC(CO)(Cc3ccc(F)cc3)C2)c(OC)c1OC (centres undefined)	?	7	12µM*	-17%
O=C(COC(=O)c1ccc(Br)cc1)NCc1ccccc1	20%	-16	-7%	0%
COc1ccc(NC(=O)c2cn(-c3ccccc3)nc2-c2ccncc2)cc1	-16%	-23	40%[5.75 µM]	?
